Reference: the supplement of paper PMC6555819

How the values were obtained:
Assay in all cases: PBM binding z-score (relative to random genomic background probes); higher = stronger binding; sequences stand for … in GC…GCGATTGACAGCGTAGAATGAAGG
[1] = system: PPARg:RXRa DBDmut IVT, anti-RXR (DBD mutation: RXRa K156A/R161A, NR concentration 270 nM, RXRa partner concentration 90 nM)
Method in brief: (§1)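 Binding z-scores were set against random background probes. The data came from custom Agilent 4×180K protein-binding microarrays carrying double-stranded probes with 34-nt variable regions, incubated 1 h with ligand-free nuclear receptor dimers. Partner-specific antibodies detected binding, and scanned fluorescence was regression-normalized.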

[2] = system: PPARg:RXRa IVT, anti-PPARg (NR concentration 270 nM, RXRa partner concentration 90 nM)
Method in brief: as §1

[3] = system: PPARg DBDmut:RXRa IVT, anti-PPARg (DBD mutation: PPARg1 K132A/R137A, NR concentration 270 nM, RXRa partner concentration 90 nM)
Method in brief: as §1

[4] = system: PPARg DBDmut IVT, anti-PPARg (DBD mutation: PPARg1 K132A/R137A, NR concentration 270 nM)
Method in brief: as §1

[5] = system: PPARg homodimer (NR concentration 180 nM)
Method in brief: as §1

[6] = system: PXR:RXRa (NR concentration 270 nM, RXRa partner concentration 90 nM)
Method in brief: as §1

[7] = system: PXR homodimer (NR concentration 270 nM)
Method in brief: as §1

[8] = system: RARa:RXR (NR concentration 270 nM, RXRa partner concentration 90 nM)
Method in brief: as §1

[9] = system: RARa homodimer (NR concentration 270 nM)
Method in brief: as §1

[10] = system: RARb:RXRa (NR concentration 270 nM, RXRa partner concentration 90 nM)
Method in brief: as §1

Sequence | PBM binding z-score [1] | PBM binding z-score [2] | PBM binding z-score [3] | PBM binding z-score [4] | PBM binding z-score [5] | PBM binding z-score [6] | PBM binding z-score [7] | PBM binding z-score [8] | PBM binding z-score [9] | PBM binding z-score [10]
CCGACTGGGGCATAAGGTTGCCATAAGCCAGCCC | 2.51 | 2.07 | -0.622 | -1.53 | -0.22 | -0.532 | -0.499 | 0.0769 | -0.329 | 0.569
CTTCAAAGTTCAACTAAGGTAACGTAAAGCACGC | 0.299 | 1.44 | 1.35 | 1.17 | 3.47 | 5.58 | 4.16 | 4.32 | 2.15 | 5.19
CCTACTAGTTGACCATAAGGGCAACCGAAGCTCG | 0.2 | 0.479 | 0.235 | -0.627 | 1.22 | 0.406 | 0.317 | 0.81 | 1.01 | 1.39
CCTAGTTCGTCAGGAGGTCACACACCGGATATGA | 1.04 | 2.38 | 0.424 | 0.947 | 5.39 | 5.2 | 2.66 | 5.34 | 2.32 | 3.76
CCTTACGGGTCACTCCAGGTTATAACATCGGAGT | 2.06 | 3.72 | 1.23 | 0.622 | 1.05 | 4.66 | 0.462 | 3.51 | -0.23 | 3.67
TCGAGTAGGTTGGTCGGGGCATTCAGCCAACATA | 0.51 | -0.219 | -0.384 | -1.1 | -0.0818 | 0.102 | -0.155 | 0.0862 | -0.932 | 0.117
ATATGTAGGTTCGCTGGGGTCATTCAGACTAGGC | 3.5 | 3.76 | 1.92 | 1.5 | 2.78 | 6.18 | 12.4 | 6.02 | 1.12 | 2.72
CAAACTAGGTCATGAGGTCAAAGTCCGCTTCCCG | 8.1 | 8.5 | 2.32 | 1.99 | 5.08 | 5.91 | 4.28 | 6.92 | 2.05 | 5.03
CCTAGCAGGCCAGGGTCAATCAAGCATTTCGCTT | 0.298 | 0.837 | -1.44 | -2.02 | 1.08 | 3.43 | -0.3 | 4.4 | 0.17 | 2.72
TCTTGTAGATCAAAGGTTCAGAAAGCCGAAGCCT | 1.88 | 1.55 | 0.156 | 0.203 | 0.638 | 0.73 | -0.103 | 1.13 | -0.254 | 0.898
GCAAGCAGGCCATTTGGGTCACTCAATGACGGGC | 1.67 | 2.35 | -0.319 | -0.988 | 0.0293 | 0.422 | 0.0274 | 0.6 | -0.747 | 1.33
GCTATTTGGTCAGTAAAAGGTCACACACCGGTCG | 1.19 | 3.03 | 0.901 | 1.1 | 3.8 | 5.12 | 1.46 | 5.67 | 2.38 | 4.45
GCAGACAGGTGAAAAGCAGGTAACTCAGGGTGGC | 0.172 | 0.778 | -0.581 | -1.28 | -0.799 | -0.441 | -0.329 | 0.143 | -0.401 | 0.42
ACAGACAGGTGATGAAGGTAACTCAGGCTATCAT | 0.422 | 0.692 | 0.619 | 0.238 | 0.146 | -0.153 | 0.282 | 0.117 | 0.425 | 0.236
TAGCCTAGGCCATTCAGGGGCCAGTATAGAAAGC | -0.752 | 0.1 | -0.845 | -0.806 | -0.678 | -0.717 | -0.964 | -0.354 | -0.891 | 0.992
CCAGATAGGTGAGAAGGTAACTCAGCCTCGATTA | 2.53 | 1.72 | -0.37 | -0.16 | 1.05 | 0.0792 | 0.177 | 0.307 | 0.419 | 0.76
CCTTACGGGTCAAGGTTATAGGACGGGTGGTACG | 1.92 | 3.64 | 0.411 | -0.184 | 2.15 | 3.39 | 0.631 | 4.15 | 0.493 | 4.13
AGATTGAGGTTATACGTAGATCAGGGAAGAAAGT | 2.54 | 1.38 | 1.05 | 1.23 | 0.726 | 1.23 | 0.75 | 1.7 | 0.422 | 1.28
CCTCGGAGGACCGAAGGTCAGAGCTGTCCGCTTT | -0.463 | -0.175 | -1.41 | -1.98 | 0.693 | 1.16 | -0.615 | 1.55 | -0.211 | 2.2
CTCGAAAGGTCGTGCTCAGGTCAGTATACCAAAC | 1.1 | 2.14 | 1.37 | 1.38 | 3.94 | 5.57 | 1.25 | 6.37 | 0.951 | 4.41
ACTAGCAGCCCAAGGGTCACTCAAGATTAGTCCG | -0.509 | 1.13 | -0.437 | -0.614 | 1.34 | 2.97 | 0.208 | 3.58 | 0.48 | 3.27
GCTAGTAGTTGAAAGGGCAACCGAATGATTCTCG | 0.195 | 1.26 | -0.638 | -0.335 | 1.55 | 0.658 | -0.0187 | 1.47 | -1.01 | 1.88
CAAACTAGGGCAAGAGGTCAAAGTCCGCTTCCCG | 6.91 | 7.47 | 1.69 | 0.0985 | 3 | 5.35 | 1.49 | 5.98 | 1.61 | 4.51
CAAACTAGGTCACCGGAAGGTCCAAGTCCGCATG | 8.74 | 8.78 | 2.63 | 2.9 | 2.36 | 2.43 | -0.0607 | 3.18 | 1.11 | 4.39

Sequence | PBM binding z-score [1] | PBM binding z-score [2] | PBM binding z-score [3] | PBM binding z-score [4] | PBM binding z-score [5] | PBM binding z-score [6] | PBM binding z-score [7] | PBM binding z-score [8] | PBM binding z-score [9] | PBM binding z-score [10]
CCTGACGGGTCACGAGGTTATAGCACGACGAGCG | 2.13 | 3.75 | 0.388 | 0.539 | 3.04 | 4.13 | 0.0429 | 5.48 | 1.05 | 4.32
AGAACGAGGGCACGCTGGGTTGATAGCAGAGTAG | 3.63 | 3.69 | 1.12 | 0.143 | 0.498 | 1.25 | 0.183 | 1.17 | 0.372 | 2.41
GCATAAAGGTAATACAAGGTGAAAGTCCGATTGT | 0.839 | 1.67 | 0.773 | 0.759 | 0.757 | 1.42 | -0.0245 | 1.99 | 0.262 | 1.11
CAAACTAGGTGAAAGGTCAAAGTCGAGCCAACCA | 8.64 | 9.19 | 5.27 | 2.48 | 8.98 | 6.14 | 1.76 | 8 | 3.76 | 5.05
ATCTCTAGGTAACCACGTTCAGTGAATGCCGAAC | 2.95 | 2.6 | 1.15 | 0.998 | 0.238 | -0.177 | 0.023 | -0.2 | 0.526 | 0.324
GCGACTGGGGCATTAGCAGGTTACCATAACTTAA | 3.92 | 2.83 | -0.21 | -0.476 | 0.463 | -0.152 | -0.13 | 0.182 | -0.164 | 0.559
TCATATAGGTAAAAGGGGAAAGTCGGTGTGGTAA | 4.82 | 3.69 | 1.31 | 1.21 | 1.73 | 0.624 | 0.862 | 1.17 | 2.27 | 0.958
TCTAGCAGGCCAGAGGGGCACTCAAGAGGTACGG | 0.959 | -0.0435 | -0.531 | -0.834 | -0.877 | -0.511 | -0.673 | -0.329 | -0.905 | 0.329
GATACAGGGTCAAGGCCAGAGAACGCGTATTGAT | 2.63 | 3.9 | 1.58 | -0.524 | 2.6 | 3.71 | 0.476 | 4.41 | 1.07 | 4.49
TCTGCTTGGTCAGTTGGTCAGCTAACGAGCTGCC | 0.546 | 0.646 | -0.341 | 0.287 | -1.35 | -0.535 | -1.14 | -0.645 | -1.41 | 0.775
AGAATGAGGTTACCAAAGATCAGGGAAACGCTTG | 3.53 | 3.38 | 1.26 | 1.04 | 1.16 | 1.38 | 0.241 | 2.16 | -0.326 | 2.03
AGAATGAGGTTACCAAAGAACAGGGAAACGCTTG | 3.61 | 3.21 | 0.635 | 0.163 | 0.531 | 1.06 | 0.0622 | 1.64 | 0.0488 | 2.11
TAGCCTAGGTCAGATCGGGCCAATATACGCTATA | 0.525 | 1.37 | -0.296 | -0.715 | 0.782 | 2.21 | -0.489 | 1.9 | -0.0136 | 2.94
TATTGTAGATCAATAGAGGTTAAGAAAGTGCGCT | 0.44 | 1.78 | 1.72 | 1.55 | 0.993 | 3.04 | 0.513 | 1.71 | 1.1 | 0.903
GCTAGTTGGTCAGTAAAAGGTAACACACCGGTCG | 0.651 | 0.622 | -0.712 | 0.0528 | 0.535 | 0.2 | 0.0944 | 0.372 | 0.548 | 1.03
GCTCAGAGGACAAGGTCAGAGCTTTGTCCGTAGA | 0.92 | 0.924 | -1.05 | -1.28 | 0.348 | 1.74 | -0.21 | 2.17 | -0.133 | 3.78
ATCTCTATGTAAGACTCAGTTCAGTGAAGAACGC | -0.194 | -0.197 | 0.298 | 1.3 | 0.674 | 0.52 | 1.01 | 0.0686 | 0.753 | 0.0321
AGAATGAGGTTATACGTAGAACAGGGAAGAAAGT | 4 | 1.9 | 1.52 | 1.09 | 1.26 | 1.09 | 0.773 | 1.36 | -0.459 | 1.36
CGGACTAGGTCATTGACAGGACAGTGAATAGTAA | 7.36 | 7.62 | 1.48 | 0.689 | 1.1 | 1.6 | 0.0677 | 2.12 | 0.305 | 3.53
TCTTGTAGATCAGCAGGTTAAGAAAGCTGGCCAA | 1.47 | 0.491 | 0.15 | 0.117 | -0.272 | 0.155 | -0.284 | 0.351 | -0.421 | 0.213
CAAACTAGGTCAATGGTCAAAGTCGAGCCAACCA | 8.19 | 8.52 | 2.18 | 0.945 | 1.27 | 1.38 | 0.195 | 2.25 | 0.441 | 3.9
CCTTACGGGTCACGAGGTTAAAGCACGACGAGCG | 3.53 | 5.39 | 0.774 | 0.583 | 4.94 | 4.93 | 0.408 | 6.28 | 1.03 | 4.76
GCTCGGAGGACAAGGGCAGAGCTTTGTCCGTAGA | -0.664 | -0.527 | -1.1 | -1.88 | -0.96 | -0.518 | -0.927 | -0.516 | -1.17 | 1.4
ACTGGCAGGCCAAGGGTCACTCAAGATTAGTCCG | -0.446 | 2.2 | -0.302 | -0.62 | 1.74 | 2.97 | -0.0528 | 3.8 | -0.0207 | 3.4
